This is an account of results in article PMC7862700, “An all-to-all approach to the identification of sequence-specific readers for epigenetic DNA modifications on cytosine”.

What all share (assay): DAPPL (digital affinity profiling via proximity ligation, sequencing); 10 mM Tris-HCl pH 7.5, 50 mM NaCl, 1 mM DTT, 4% glycerol, room temperature, 30 min; GST-TFs on glutathione beads, 16-mer random dsDNA library, 0.1% formaldehyde crosslink after washing; high values mean tight binding
One test has as its target T1, FLI1 (Homo sapiens, UniProt Q01543 1-452).
T1 sequence: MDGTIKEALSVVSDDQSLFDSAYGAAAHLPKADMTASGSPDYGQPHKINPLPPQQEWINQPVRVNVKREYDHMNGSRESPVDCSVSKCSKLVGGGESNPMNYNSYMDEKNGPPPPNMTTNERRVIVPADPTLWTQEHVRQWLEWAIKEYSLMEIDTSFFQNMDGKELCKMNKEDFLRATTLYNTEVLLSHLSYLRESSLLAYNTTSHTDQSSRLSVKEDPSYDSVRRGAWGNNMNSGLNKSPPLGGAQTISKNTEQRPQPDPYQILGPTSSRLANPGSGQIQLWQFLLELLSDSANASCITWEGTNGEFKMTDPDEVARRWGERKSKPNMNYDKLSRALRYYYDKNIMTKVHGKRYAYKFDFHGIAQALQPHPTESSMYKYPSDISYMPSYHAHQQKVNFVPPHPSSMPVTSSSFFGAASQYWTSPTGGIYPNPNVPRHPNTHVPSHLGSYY
The conditions noted are these: protein: recombinant; tags: N-terminal GST; dsDNA, one strand shown. In a few lines:
(§1)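 Beads coated with glutathione captured GST-fused human transcription factors that had been expressed in yeast, and the factors were then given DNA barcodes and pooled with a tag-only sample. The pools were incubated with 200 nmole of a random double-stranded 16-mer DNA library in Tris/NaCl/DTT/glycerol buffer for 30 min at room temperature, washed, crosslinked with 0.1% formaldehyde and proximity-ligated with BsaI/T4 ligase at 37 °C for 1 h. PCR amplification and Illumina NextSeq500 sequencing came last. Binding signal is each hexamer's read frequency for a factor divided by its frequency for the tag-only sample.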

In the next test the target is T2, ELK1 (Homo sapiens, UniProt P19419 1-428).
T2 sequence: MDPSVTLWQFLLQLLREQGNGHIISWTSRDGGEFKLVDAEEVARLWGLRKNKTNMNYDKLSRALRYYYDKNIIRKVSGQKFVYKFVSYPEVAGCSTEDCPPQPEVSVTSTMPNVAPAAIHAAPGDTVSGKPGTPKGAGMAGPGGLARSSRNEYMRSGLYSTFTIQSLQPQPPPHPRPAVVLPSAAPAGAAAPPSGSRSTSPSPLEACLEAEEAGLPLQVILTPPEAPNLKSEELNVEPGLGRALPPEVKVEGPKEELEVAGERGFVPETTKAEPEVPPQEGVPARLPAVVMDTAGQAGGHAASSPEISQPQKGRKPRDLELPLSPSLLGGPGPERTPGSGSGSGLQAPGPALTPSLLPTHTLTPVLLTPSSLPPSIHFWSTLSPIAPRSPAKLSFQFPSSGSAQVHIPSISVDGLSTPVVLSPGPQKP
The following applies: protein: recombinant; tags: N-terminal GST; dsDNA, one strand shown. In a few lines: as §1

The target in a further test is T3, GABPA (Homo sapiens, UniProt Q06546 1-454).
T3 sequence: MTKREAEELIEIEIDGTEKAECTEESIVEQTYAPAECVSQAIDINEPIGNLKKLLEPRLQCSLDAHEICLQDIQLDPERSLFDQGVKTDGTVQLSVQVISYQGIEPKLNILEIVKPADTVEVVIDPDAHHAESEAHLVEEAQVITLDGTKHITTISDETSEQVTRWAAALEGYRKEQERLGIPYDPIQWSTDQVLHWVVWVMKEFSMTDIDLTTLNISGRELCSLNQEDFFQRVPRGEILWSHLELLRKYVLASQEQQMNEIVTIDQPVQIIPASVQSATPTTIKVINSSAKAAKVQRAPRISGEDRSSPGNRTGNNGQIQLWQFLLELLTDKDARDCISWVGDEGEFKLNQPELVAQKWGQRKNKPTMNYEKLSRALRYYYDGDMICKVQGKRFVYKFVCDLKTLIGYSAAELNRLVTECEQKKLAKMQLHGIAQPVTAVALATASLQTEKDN
The following applies: protein: recombinant; tags: N-terminal GST; dsDNA, one strand shown. In a few lines: as §1

The target in another test is ELF1 (Homo sapiens, UniProt P32519 1-619). The following applies: protein: recombinant; tags: N-terminal GST; dsDNA, one strand shown. The gist of the method: as §1
Another test concerns the target SPIB (Homo sapiens, UniProt Q01892 1-262). The conditions noted are these: protein: recombinant; tags: N-terminal GST; dsDNA, one strand shown. In a few lines: as §1
For a further test, the target named is T4, FEV (Homo sapiens, UniProt Q99581 1-238).
T4 sequence: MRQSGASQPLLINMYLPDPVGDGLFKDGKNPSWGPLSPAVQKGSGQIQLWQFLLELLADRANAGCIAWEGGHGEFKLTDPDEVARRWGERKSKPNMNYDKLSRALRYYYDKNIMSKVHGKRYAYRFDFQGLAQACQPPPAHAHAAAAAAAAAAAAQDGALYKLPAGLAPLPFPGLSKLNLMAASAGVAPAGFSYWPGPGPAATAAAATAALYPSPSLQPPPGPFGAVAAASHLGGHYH
The following applies: protein: recombinant; tags: N-terminal GST; dsDNA, one strand shown. The gist of the method:
as §1

In the next test the target is ETV5 (Homo sapiens, UniProt P41161 1-510). The following applies: protein: recombinant; tags: N-terminal GST; dsDNA, one strand shown. The gist of the method: as §1
A further test deals with HSF1 (Homo sapiens, UniProt Q00613 1-529). The following applies: protein: recombinant; tags: N-terminal GST; chain copies: 3; dsDNA, one strand shown. The gist of the method: as §1
The next test concerns the target T5, SPIC (Homo sapiens, UniProt Q8N5J4 1-248).
T5 sequence: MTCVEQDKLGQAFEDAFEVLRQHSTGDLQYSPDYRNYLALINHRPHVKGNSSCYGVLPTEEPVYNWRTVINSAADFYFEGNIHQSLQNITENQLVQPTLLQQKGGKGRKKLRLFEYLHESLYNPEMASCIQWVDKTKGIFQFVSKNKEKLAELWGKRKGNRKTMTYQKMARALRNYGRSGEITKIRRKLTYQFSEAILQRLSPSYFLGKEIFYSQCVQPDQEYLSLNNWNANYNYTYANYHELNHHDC
The following applies: protein: recombinant; tags: N-terminal GST; dsDNA, one strand shown. In a few lines: as §1

For the next test, the target named is T6, ELK4 (Homo sapiens, UniProt P28324-2 1-405).
T6 sequence: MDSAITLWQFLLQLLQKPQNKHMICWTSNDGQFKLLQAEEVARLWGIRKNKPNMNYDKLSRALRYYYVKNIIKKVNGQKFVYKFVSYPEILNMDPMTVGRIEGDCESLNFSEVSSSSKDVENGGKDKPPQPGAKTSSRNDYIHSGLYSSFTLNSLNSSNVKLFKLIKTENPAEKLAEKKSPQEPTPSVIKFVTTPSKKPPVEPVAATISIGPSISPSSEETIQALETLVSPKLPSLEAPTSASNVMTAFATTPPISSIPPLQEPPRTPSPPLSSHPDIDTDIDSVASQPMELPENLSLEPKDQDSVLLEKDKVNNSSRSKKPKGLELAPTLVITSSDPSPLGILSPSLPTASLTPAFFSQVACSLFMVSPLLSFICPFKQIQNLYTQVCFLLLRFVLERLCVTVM
The conditions noted are these: protein: recombinant; tags: N-terminal GST; dsDNA, one strand shown. The gist of the method:
as §1

For another test, the target named is T7, ELF3 (Homo sapiens, UniProt P78545 1-371).
T7 sequence: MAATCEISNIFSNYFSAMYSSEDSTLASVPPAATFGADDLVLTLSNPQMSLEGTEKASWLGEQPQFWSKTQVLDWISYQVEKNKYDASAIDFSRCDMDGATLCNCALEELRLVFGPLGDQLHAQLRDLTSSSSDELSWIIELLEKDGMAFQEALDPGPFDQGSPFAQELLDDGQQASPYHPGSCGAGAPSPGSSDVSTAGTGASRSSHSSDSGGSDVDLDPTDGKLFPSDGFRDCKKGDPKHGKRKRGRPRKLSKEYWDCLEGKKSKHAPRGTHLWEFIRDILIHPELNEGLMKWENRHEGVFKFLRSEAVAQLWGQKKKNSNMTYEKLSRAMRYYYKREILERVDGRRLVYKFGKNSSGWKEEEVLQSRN
The conditions noted are these: protein: recombinant; tags: N-terminal GST; dsDNA, one strand shown. The gist of the method: as §1

The target in a further test is CRX (Homo sapiens, UniProt O43186 1-299). The conditions noted are these: protein: recombinant; tags: N-terminal GST; dsDNA, one strand shown. The gist of the method: as §1
The target of a further test is ETV1 (Homo sapiens, UniProt P50549 1-477). The following applies: protein: recombinant; tags: N-terminal GST; dsDNA, one strand shown. In a few lines:
as §1

Another test concerns the target SPI1 (Homo sapiens, UniProt P17947 1-270). The following applies: protein: recombinant; tags: N-terminal GST; dsDNA, one strand shown. In a few lines: as §1
The target in another test is T8, ELK3 (Homo sapiens, UniProt P41970 1-407).
T8 sequence: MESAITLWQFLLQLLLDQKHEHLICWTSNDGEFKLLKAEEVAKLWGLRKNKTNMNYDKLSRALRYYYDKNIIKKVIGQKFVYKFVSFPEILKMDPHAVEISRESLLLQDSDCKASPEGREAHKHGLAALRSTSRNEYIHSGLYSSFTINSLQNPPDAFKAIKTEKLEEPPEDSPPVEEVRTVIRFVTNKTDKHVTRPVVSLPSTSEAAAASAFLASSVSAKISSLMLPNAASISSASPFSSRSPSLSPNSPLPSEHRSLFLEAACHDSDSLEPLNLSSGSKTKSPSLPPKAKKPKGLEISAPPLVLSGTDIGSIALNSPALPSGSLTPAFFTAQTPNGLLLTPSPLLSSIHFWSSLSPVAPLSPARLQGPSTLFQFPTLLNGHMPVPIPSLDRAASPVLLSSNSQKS
The conditions noted are these: protein: recombinant; tags: N-terminal GST; dsDNA, one strand shown. In a few lines:
as §1

Another test has as its target ELF4 (Homo sapiens, UniProt Q99607 1-663). The conditions noted are these: protein: recombinant; tags: N-terminal GST; dsDNA, one strand shown. In a few lines: as §1
The target of a further test is T9, ETV2 (Homo sapiens, UniProt O00321 1-342).
T9 sequence: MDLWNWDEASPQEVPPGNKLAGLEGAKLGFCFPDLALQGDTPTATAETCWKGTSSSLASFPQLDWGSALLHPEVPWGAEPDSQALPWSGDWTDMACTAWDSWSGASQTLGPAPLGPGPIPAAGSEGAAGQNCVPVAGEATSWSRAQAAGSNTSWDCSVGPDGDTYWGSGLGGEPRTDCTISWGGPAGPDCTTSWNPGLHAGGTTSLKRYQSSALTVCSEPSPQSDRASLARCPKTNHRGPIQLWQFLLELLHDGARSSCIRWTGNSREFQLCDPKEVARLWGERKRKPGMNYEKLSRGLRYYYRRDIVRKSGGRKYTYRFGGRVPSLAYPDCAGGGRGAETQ
The following applies: protein: recombinant; tags: N-terminal GST; dsDNA, one strand shown. The gist of the method: as §1

Sequence of ETV5 (P41161 whole entry): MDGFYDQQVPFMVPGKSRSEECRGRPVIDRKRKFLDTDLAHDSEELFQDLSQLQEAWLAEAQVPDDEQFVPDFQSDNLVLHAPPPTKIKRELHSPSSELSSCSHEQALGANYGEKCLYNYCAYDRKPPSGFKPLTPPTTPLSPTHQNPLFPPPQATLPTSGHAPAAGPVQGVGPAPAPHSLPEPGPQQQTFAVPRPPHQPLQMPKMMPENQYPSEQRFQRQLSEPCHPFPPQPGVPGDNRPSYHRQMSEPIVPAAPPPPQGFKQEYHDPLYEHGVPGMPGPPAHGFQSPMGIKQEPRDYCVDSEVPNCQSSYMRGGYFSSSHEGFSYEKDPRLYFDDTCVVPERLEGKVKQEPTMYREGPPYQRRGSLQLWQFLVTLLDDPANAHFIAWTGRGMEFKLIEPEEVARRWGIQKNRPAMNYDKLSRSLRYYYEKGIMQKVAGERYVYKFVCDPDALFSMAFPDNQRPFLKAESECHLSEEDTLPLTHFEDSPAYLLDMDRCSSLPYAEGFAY
Sequence of SPIB (Q01892 whole entry): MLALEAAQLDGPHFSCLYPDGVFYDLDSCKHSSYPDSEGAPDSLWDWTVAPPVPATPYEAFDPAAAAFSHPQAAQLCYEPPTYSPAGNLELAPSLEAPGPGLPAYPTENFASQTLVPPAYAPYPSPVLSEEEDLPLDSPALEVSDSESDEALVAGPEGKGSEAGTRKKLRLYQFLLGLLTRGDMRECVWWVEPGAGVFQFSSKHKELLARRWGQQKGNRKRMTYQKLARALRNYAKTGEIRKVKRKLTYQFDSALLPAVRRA
Sequence of CRX (O43186 whole entry): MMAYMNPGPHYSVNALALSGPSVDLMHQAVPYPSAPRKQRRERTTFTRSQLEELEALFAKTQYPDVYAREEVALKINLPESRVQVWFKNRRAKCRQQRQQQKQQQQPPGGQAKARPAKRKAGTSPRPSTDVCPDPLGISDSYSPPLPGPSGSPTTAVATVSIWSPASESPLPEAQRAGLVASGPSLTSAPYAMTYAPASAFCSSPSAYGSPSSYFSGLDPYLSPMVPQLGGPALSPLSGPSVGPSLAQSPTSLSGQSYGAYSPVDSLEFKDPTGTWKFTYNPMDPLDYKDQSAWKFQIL
Sequence of ELF1 (P32519 whole entry): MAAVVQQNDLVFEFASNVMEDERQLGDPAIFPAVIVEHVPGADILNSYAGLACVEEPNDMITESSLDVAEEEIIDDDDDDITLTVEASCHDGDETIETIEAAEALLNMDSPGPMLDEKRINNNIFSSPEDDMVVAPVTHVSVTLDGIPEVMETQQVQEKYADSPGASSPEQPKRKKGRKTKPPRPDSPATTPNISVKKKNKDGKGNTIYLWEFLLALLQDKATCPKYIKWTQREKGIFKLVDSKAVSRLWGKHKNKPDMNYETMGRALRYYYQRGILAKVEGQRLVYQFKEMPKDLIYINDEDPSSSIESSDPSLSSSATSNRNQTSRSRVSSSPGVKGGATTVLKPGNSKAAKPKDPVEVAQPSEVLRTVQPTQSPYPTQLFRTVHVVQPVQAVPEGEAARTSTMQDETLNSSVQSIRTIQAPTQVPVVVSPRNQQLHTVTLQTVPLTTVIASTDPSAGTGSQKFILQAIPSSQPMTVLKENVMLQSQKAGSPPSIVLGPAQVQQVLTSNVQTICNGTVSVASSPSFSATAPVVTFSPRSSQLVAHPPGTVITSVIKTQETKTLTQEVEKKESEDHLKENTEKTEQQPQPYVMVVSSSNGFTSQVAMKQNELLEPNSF
Sequence of HSF1 (Q00613 whole entry): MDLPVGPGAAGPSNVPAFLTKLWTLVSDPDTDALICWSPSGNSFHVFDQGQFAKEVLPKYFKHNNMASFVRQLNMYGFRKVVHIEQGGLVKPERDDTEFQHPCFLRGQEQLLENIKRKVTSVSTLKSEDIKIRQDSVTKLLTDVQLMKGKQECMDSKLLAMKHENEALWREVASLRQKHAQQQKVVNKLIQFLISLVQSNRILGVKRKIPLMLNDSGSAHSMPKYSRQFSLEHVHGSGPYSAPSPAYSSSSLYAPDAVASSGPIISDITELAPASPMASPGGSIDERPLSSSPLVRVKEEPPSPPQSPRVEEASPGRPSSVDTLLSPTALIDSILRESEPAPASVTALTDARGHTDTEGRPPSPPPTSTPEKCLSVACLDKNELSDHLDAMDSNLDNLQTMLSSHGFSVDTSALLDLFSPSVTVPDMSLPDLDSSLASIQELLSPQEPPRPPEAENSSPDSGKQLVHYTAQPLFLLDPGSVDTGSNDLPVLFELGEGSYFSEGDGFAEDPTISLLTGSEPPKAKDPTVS
Sequence of ELF4 (Q99607 whole entry): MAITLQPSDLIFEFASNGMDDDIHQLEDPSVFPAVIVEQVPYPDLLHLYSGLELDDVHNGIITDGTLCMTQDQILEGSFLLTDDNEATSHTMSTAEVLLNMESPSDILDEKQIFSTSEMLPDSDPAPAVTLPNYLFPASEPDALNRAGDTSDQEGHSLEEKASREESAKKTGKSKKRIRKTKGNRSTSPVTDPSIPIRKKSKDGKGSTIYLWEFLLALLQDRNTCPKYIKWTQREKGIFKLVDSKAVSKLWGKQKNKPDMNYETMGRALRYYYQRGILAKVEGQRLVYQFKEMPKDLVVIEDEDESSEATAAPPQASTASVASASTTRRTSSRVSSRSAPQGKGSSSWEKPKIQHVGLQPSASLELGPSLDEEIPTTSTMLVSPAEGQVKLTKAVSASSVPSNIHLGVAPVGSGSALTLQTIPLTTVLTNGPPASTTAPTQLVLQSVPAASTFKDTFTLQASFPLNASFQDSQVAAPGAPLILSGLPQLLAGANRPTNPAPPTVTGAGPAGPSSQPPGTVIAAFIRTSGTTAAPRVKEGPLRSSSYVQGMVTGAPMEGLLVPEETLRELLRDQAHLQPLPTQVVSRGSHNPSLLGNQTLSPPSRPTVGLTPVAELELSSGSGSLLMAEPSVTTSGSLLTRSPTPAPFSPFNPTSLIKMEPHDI
Sequence of ETV1 (P50549 whole entry): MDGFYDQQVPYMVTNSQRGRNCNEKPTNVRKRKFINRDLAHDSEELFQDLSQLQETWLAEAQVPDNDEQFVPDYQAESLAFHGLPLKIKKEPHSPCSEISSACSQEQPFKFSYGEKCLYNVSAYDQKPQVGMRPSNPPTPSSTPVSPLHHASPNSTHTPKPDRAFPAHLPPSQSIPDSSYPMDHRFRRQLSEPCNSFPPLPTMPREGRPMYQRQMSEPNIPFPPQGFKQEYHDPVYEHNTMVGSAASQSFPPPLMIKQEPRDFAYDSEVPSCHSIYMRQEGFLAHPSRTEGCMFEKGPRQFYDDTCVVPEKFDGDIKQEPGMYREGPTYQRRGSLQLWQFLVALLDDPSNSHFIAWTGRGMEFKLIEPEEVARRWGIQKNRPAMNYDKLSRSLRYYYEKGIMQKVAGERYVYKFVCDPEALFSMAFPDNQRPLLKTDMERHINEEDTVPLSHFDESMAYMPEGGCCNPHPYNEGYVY

Turning to AAAGCC, the binding signal with FLI1 is 1.05 fold enrichment (6-mer frequency, TF over GST control); in the test with ELK1, 1.05 fold enrichment (6-mer frequency, TF over GST control); with GABPA, 1.04 fold enrichment (6-mer frequency, TF over GST control); with ELF1, 1.08 fold enrichment (6-mer frequency, TF over GST control); in the test with SPIB, 1 fold enrichment (6-mer frequency, TF over GST control); in the test with FEV, 1.03 fold enrichment (6-mer frequency, TF over GST control). Besides, the binding signal with ETV5 is 1.02 fold enrichment (6-mer frequency, TF over GST control); in the test with HSF1 it was 1.14 fold enrichment (6-mer frequency, TF over GST control); in the test with SPIC, 1.14 fold enrichment (6-mer frequency, TF over GST control); with ELK4, 1.02 fold enrichment (6-mer frequency, TF over GST control); in the test with ELF3, 1.01 fold enrichment (6-mer frequency, TF over GST control); with CRX it was 1.42 fold enrichment (6-mer frequency, TF over GST control). Besides, the binding signal in the test with ETV1 was 1.03 fold enrichment (6-mer frequency, TF over GST control).

On to TTTAGT, for which the binding signal is 1.13 fold enrichment (6-mer frequency, TF over GST control) in the test with FLI1; 1.11 fold enrichment (6-mer frequency, TF over GST control) in the test with GABPA; 1.11 fold enrichment (6-mer frequency, TF over GST control) with ELF1; 1.07 fold enrichment (6-mer frequency, TF over GST control) in the test with SPI1; 1.12 fold enrichment (6-mer frequency, TF over GST control) with SPIB; 1.11 fold enrichment (6-mer frequency, TF over GST control) with ELK3. In addition, the binding signal in the test with ETV5 was 1.04 fold enrichment (6-mer frequency, TF over GST control); with HSF1 it was 1.2 fold enrichment (6-mer frequency, TF over GST control); with SPIC it was 1.15 fold enrichment (6-mer frequency, TF over GST control); with ELF4 it was 1.04 fold enrichment (6-mer frequency, TF over GST control); with ETV2, 1.23 fold enrichment (6-mer frequency, TF over GST control); with ELF3 it was 1.04 fold enrichment (6-mer frequency, TF over GST control). Also, the binding signal with CRX is 1.55 fold enrichment (6-mer frequency, TF over GST control).
